Most compounds without a hit are left out; they make up all but 3.4% or so of the library.
EWS-Fli inh = inhibitors of EWS/Fli oncoprotein transcriptional activity. A673 NR0B1-luciferase reporter, viability-normalised. inhibition, % at 12.6 µM. hit rate 0.67% among 350,000. AID 651661;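 active = mean inhibition of at least 50% after viability correction, with every replicate also passing that limit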;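 note: firefly luciferase signal divided by Alamar Blue viability fluorescence both relative to DMSO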
SIRT5 block = blocks human SIRT5 desuccinylation of peptide | Q9NXA8 | Purified SirT5, succinyl-peptide AMC, trypsin-coupled fluorescence | inhibition, % at 15 µM | hit rate 1.1% among 330,000 | AID 652115; in the data active = inhibition above about 15%
Target sequence (Q9NXA8 whole entry, looked up): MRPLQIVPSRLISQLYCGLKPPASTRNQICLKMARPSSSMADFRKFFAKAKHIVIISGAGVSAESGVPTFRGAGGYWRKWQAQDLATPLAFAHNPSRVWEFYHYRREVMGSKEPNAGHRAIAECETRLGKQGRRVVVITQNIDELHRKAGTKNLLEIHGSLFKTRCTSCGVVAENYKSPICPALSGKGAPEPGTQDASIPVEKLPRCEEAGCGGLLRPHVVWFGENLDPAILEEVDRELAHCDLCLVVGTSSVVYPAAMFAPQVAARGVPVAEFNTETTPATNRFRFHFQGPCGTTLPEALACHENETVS
PAX8 reporter = lowers PAX8-driven luciferase in RMG-I cells. inhibition, % at 12.6 µM. hit rate 1.2% among 360,000. RMG-I TPO-luciferase reporter, SteadyGlo, 24 h;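 active = mean replicate inhibition at least 60% with every replicate also reaching 60%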;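 note: luciferase light reporting Pax8 driven TPO promoter activity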
LGR2 inh = Drosophila LGR2 receptor signaling inhibition; HEK293 LGR2, CRE-luciferase, bursicon-stimulated, 4 h; inhibition, % at 9.99 µM; hit rate 0.35% among 380,000; AID 720647;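 active = drop in luminescence signal, shown as inhibition above about 50% in the replicate tests, limit read from the data, passing the limit was not always enough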;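 note: agonist challenge used bursicon conditioned medium at about half maximal strength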
PGC1a acetyl inh = lowers PGC1a acetylation signal in U2OS cells. AlphaScreen anti-acetyl-lysine; with virally co-expressed GCN5 acetyltransferase. inhibition, % at 15.6 µM. hit rate 0.17% among 350,000;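 active = every replicate shows inhibition of at least 40%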
Ecoli rRNA inh = inhibits bacterial ribosomal RNA function over humanized ribosomes; hit rate 1.6% among 350,000; GFP signal change (wild-type ribosome), % (no concentration beside the values); E. coli WT GFP vs humanized-ribosome RFP mutants, fluorescence, 24 h; active compounds read low; DMSO median 0, no signal -100;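 active = significant combined selectivity score with lowered wild-type GFP, culture density cut under 30%, mutant RFP and density less affected; inactive = any of these conditions unmet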
Each line names hits and unclear results; the compound was inactive in the other large screens.

CCN=C1S/C(=C\c2cn(CC(=O)NCc3ccco3)c3ccccc23)C(=O)N1CC	PAX8 reporter 78.3
Cc1cc2oc(C(=O)N(Cc3cccs3)C3CCS(=O)(=O)C3)cc(=O)c2cc1Cl (stereo not given)	Ecoli rRNA inh -21
COc1cccc(NC(=O)N2CC(=O)N3[C@H](CO)[C@H](c4ccc(C#CCC5CCCC5)cc4)[C@H]3C2)c1	SIRT5 block 22
CCCc1nc(NCCCOCC)c2nnn(Cc3ccccc3)c2n1	SIRT5 block 16.9
O=C(COc1ccc(Cl)cc1Cl)Nc1ccccn1	EWS-Fli inh 60.3, LGR2 inh 100.1 (no result: PAX8 reporter)
C=Cn1cc[n+](CC(=O)c2cc(C(C)(C)C)c(O)c(C(C)(C)C)c2)c1	Ecoli rRNA inh -19
C[C@@H](O)C#Cc1ccc2c(c1)O[C@H](CN(C)C(=O)C1CCCCC1)[C@@H](C)CN([C@@H](C)CO)S2(=O)=O	none (no result: PAX8 reporter)
COc1ccc(NCN2C(=O)CCC2=O)cc1	none (no result: EWS-Fli inh, SIRT5 block, PAX8 reporter, LGR2 inh, Ecoli rRNA inh)
CC(C)(C)N(Cc1ccccc1)C(=O)c1cccs1	none
Cc1ccc(S(=O)(=O)Oc2ccc(/C=C3/C(=N)N4C(=NC3=O)SN=C4S(C)(=O)=O)cc2)cc1	none
CN(C)C(=O)C[C@H]1CC[C@@H]2[C@H](COc3ccc(NC(=O)C4CCCC4)cc3C(=O)N2C)O1	none (no result: PAX8 reporter)
CC1=NN(c2ccccc2)C(=O)/C1=C/N(C)C	none
C[C@@H]1CN([C@H](C)CO)C(=O)c2c(c3ccccc3n2C)-c2ccccc2CO[C@@H]1CN(C)Cc1ccc2c(c1)OCCN2C	SIRT5 block 16
COc1ccc(-c2ccc3c(c2)S(=O)(=O)c2cccc(C(=O)NCc4ccccc4Cl)c2C3=O)cc1OC	none
CN(C)CCCN(C(=O)/C=C/c1cccs1)c1nc2c(F)cccc2s1	LGR2 inh 56
COc1ccccc1-c1ccccc1[C@H]1[C@@H](CO)N(C(=O)C2CC2)[C@H]1C#N	none
COc1ccccc1Oc1ccc2c(c1)C(=O)N(c1ccc(C)cc1)C2=O	PGC1a acetyl inh 104 (no result: EWS-Fli inh, SIRT5 block, PAX8 reporter, Ecoli rRNA inh)
COc1cccc(-c2cnc3c(c2)C(=O)N([C@@H](C)CO)C[C@@H](C)[C@@H](CN(C)CC2CC2)O3)c1	none (no result: SIRT5 block, PAX8 reporter)
O=C(c1cnccn1)N1CC(=O)N2[C@H](CO)[C@H](c3ccc(C#CC4CCCCC4)cc3)[C@@H]2C1	none
O=S(=O)(N[C@@H]1CC[C@@H](CCn2cc(-c3ccccn3)nn2)O[C@@H]1CO)c1cccc(F)c1	none
CC1CCCCC1NC(=O)CN1C(=O)CSc2cc(S(=O)(=O)N3CCCCCC3)ccc21 (stereo not given)	PAX8 reporter 84.7 (no result: LGR2 inh, Ecoli rRNA inh)
CC[n+]1ccc(/C=C/c2ccc(N(C)C)cc2)c2ccccc21	EWS-Fli inh 58, PAX8 reporter 95 (no result: PGC1a acetyl inh)
Cc1ccc(S(=O)(=O)Nc2cccc3c2O[C@@H](CN(C)C(=O)Nc2ccc(C(F)(F)F)cc2)[C@@H](C)CN([C@H](C)CO)C3=O)cc1	PAX8 reporter 104
CNC[C@H]1OCCCC[C@H](C)Oc2ccc(NC(=O)NC3CCCCC3)cc2C(=O)N([C@H](C)CO)C[C@H]1C	none
COc1ccc2c3c(n(C)c2c1)[C@H](CO)N(CC1CC1)CC31CN(C(=O)Nc2ccccc2)C1	none (no result: SIRT5 block, PGC1a acetyl inh)
C/C(=N\NC(=O)c1nn(C)cc1Br)c1ccc(NC(=O)c2ccncc2)cc1	PAX8 reporter 86.6 (no result: SIRT5 block, PGC1a acetyl inh)
CCCN1C[C@H](C)[C@@H](OC)CN(C)C(=O)c2cc(NC(=O)COC)ccc2OC[C@@H]1C	none (no result: SIRT5 block)
O=C(Nc1ccccc1)NN(C(=O)CCl)c1ccccc1	PAX8 reporter 99
C[C@@H]1CCCCO[C@@H](CN(C)C(=O)C2CCCCC2)[C@@H](C)CN([C@H](C)CO)C(=O)c2cc(NC(=O)Nc3ccc(F)cc3)ccc2O1	none
COc1ccc(C2c3ccc4ccccc4c3Oc3ncn(CCO)c(=N)c32)cc1OC (stereo not given)	none (no result: EWS-Fli inh, PAX8 reporter)
C[C@H]1CN(C)C(=O)c2cc([N+](=O)[O-])ccc2O[C@@H]1CN(C)C(=O)OC(C)(C)C	none (no result: EWS-Fli inh, SIRT5 block, PAX8 reporter, LGR2 inh, PGC1a acetyl inh)
CC=Cc1ccc2n(c1=O)C[C@H]1[C@H](CO)[C@@H](C(=O)NCCc3cn(C)cn3)N(C(=O)C3CCCC3)[C@@H]21 (mixture of isomers)	none
c1ccc2nc(-c3ccc(N4CCOCC4)cc3)ccc2c1	none (no result: EWS-Fli inh, SIRT5 block, PAX8 reporter, LGR2 inh, Ecoli rRNA inh)
O=C(OCc1nnc(-c2ccccc2)o1)C1=COCCO1	PGC1a acetyl inh 61 (no result: EWS-Fli inh, SIRT5 block, PAX8 reporter, Ecoli rRNA inh)
CCCC#Cc1ccc2c(c1)O[C@@H](CN(C)C(=O)CC1CC1)[C@H](C)CN([C@H](C)CO)S2(=O)=O	none (no result: PAX8 reporter)
CC1CCC(C(C)C)C(OC(=O)COC(=O)c2cccn2C)C1 (stereo not given)	none (no result: EWS-Fli inh, SIRT5 block, PAX8 reporter, LGR2 inh, Ecoli rRNA inh)
CN1c2ccc(-c3ccccc3)cc2[C@H]2[C@H](CCN2C(=O)NC2CCCCC2)[C@@H]1CO	PAX8 reporter 89.3
Cc1nonc1C(=O)N/N=C/c1ccc(O)cc1O	Ecoli rRNA inh -22.4
Cc1cc(C)n(CC(=O)NNC(=O)COc2ccc(F)cc2Br)n1	none
CN1CCN(C(=O)C[C@@H]2CC[C@H]3[C@@H](COC[C@H](O)CN3CC3CCCCC3)O2)CC1	none (no result: LGR2 inh, Ecoli rRNA inh)
Cc1ccc(-c2ccc3c(c2)O[C@H](CN(C)Cc2ccccn2)[C@@H](C)CN([C@@H](C)CO)S3(=O)=O)cc1	EWS-Fli inh 58 (no result: PAX8 reporter)
O=C(CCCN1C(=O)/C(=C/c2ccco2)SC1=S)Nc1ccccc1C(=O)O	SIRT5 block 27 (no result: PGC1a acetyl inh)
COc1ccc(-c2ccc3c(c2)O[C@@H](CN(C)C(C)=O)[C@@H](C)CN([C@@H](C)CO)S3(=O)=O)cc1	none (no result: PAX8 reporter)
O=C(Cc1ccc(Cl)cc1)Nc1cc(S(=O)(=O)N2CCOCC2)ccc1N1CCCC1	Ecoli rRNA inh -26
CN(C)CC(O)c1ccc(C=Cc2ccc(Cl)cc2)cc1 (stereo not given)	LGR2 inh inconclusive, PGC1a acetyl inh 50.6
C[C@@H]1CN([C@H](C)CO)S(=O)(=O)c2ccc(C#CC3CCCC3)cc2O[C@H]1CN(C)Cc1cccnc1	SIRT5 block 17, PAX8 reporter 87
Cc1cc(C)cc(OCc2ccc(C(=O)NN)o2)c1	Ecoli rRNA inh -23 (no result: PGC1a acetyl inh)
CCNC(=O)Nc1ccc2c(c1)C(=O)N(C)[C@@H]1CC[C@@H](CC(=O)NCc3ccccc3F)O[C@H]1CO2	none
CC(=O)Nc1cccc(-c2ccnc3c2CC(C(=O)NCCc2ccccc2)O3)c1 (stereo not given)	EWS-Fli inh 55.3 (no result: PGC1a acetyl inh)
Cn1c(=O)n(C)c2cc(NS(=O)(=O)c3ccc(Cl)s3)ccc21	SIRT5 block 18
C[C@H]1CN([C@@H](C)CO)C(=O)c2cc(NC(=O)c3ccncc3)ccc2O[C@@H]1CN(C)C(=O)Nc1ccc2c(c1)OCO2	none (no result: PAX8 reporter)
